Screening data from PubChem.
C diff growth: blocks growth of Clostridium difficile; 86,000 tested, 0.25% active; growth activity, negative = inhibition, % at 16 µg/mL (by protocol); Clostridium difficile clinical isolate growth, OD600, 24 h; active compounds read low;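 active = mean growth activity at or below -80% and every replicate also at or below -80%; inconclusive = mean at or below -80% but some replicate above -80%; inactive = mean growth activity above -80%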
T cruzi growth-1: inhibitors of T. cruzi proliferation | T. cruzi beta-gal in NIH3T3, GalScreen luminescence, 90 h | inhibition, % at 8.34 µM | 77,000 tested, 5.9% active;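 active = mean inhibition above about 93%, with at least 55% of replicates each passing it, limit read from the data, passing the limit was not always enough; inconclusive = only one of those two conditions holds; inactive = neither condition holds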
Pf Dd2 growth: inhibitors of Plasmodium falciparum Dd2 growth. P. falciparum Dd2 growth, SYBR Green, 72 h; active compounds read low. activity change, % at 10 µM. 94,000 tested, 2.3% active. AID 1159554; in the data active = activity change below about -80%; inconclusive = no clear call, values can overlap the other calls
T cruzi growth-2: inhibitors of T. cruzi proliferation; shares compounds with T cruzi growth-1; T. cruzi beta-gal in NIH3T3, GalScreen luminescence, 90 h; inhibition, % at 8.35 µM; 5,600 tested, 72% active;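 active = mean replicate inhibition above about 95% and at least 55% of replicates individually reaching it, limit read from the data; inconclusive = only one of the two criteria is met; inactive = neither criterion is met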
T cruzi growth-3: Trypanosoma cruzi proliferation inhibition; shares compounds with T cruzi growth-1; T. cruzi beta-gal in NIH3T3, GalScreen luminescence, 90 h; inhibition, % at 2.09 µM; 5,600 tested, 21% active;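 active = mean inhibition above about 95%, with at least 55% of replicates also reaching it, limit read from the data; inconclusive = meets just one of the two conditions; inactive = meets neither condition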
3T3 cytotox: cytotoxicity in mouse NIH/3T3 fibroblasts | shares compounds with T cruzi growth-1 | NIH/3T3 viability, CellTiter-Glo ATP luminescence, 90 h | cytotoxicity (signal decrease), % at 8.35 µM | 5,600 tested, 14% active;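 active = mean signal decrease across replicates above about 35% based on untreated-well scatter, with enough replicates individually passing, limit read from the data; inconclusive = no rule stated though some were filed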
NIH3T3 tox 2: kills mouse NIH/3T3 fibroblasts; shares compounds with T cruzi growth-1; AID 651744; inhibition, % at 24.9 µM; 5,600 tested, 56% active; NIH/3T3 viability, CellTiter-Glo ATP luminescence, 90 h;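 active = mean loss of cell viability signal at or above a set limit, and enough replicates individually reaching it; inconclusive = meets only the mean limit or only the replicate share; inactive = meets neither condition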
Large screens that a line does not name were inactive (follow-up assays come after a bar, where shown). A selection: hits, their analogues and other compounds. The true share with any hit is near 6.7%.

COc1ccc(S(=O)(=O)N(C)C[C@@H]2OCCCC[C@@H](C)Oc3ccc(NC(=O)Nc4ccc5c(c4)OCO5)cc3C(=O)N([C@@H](C)CO)C[C@H]2C)cc1	T cruzi growth-1 inconclusive, Pf Dd2 growth -81.8 | T cruzi growth-2 107.2 | T cruzi growth-3 inactive | 3T3 cytotox inactive | NIH3T3 tox 2 inactive
COc1ccccc1C#Cc1ccc2c(c1)[C@@H]1[C@@H](CCN1C(=O)c1ccccc1)[C@H](CO)N2	none (no result: T cruzi growth-1)
CCCNC(=O)C[C@H]1CC[C@@H]2[C@@H](COc3ccc(NC(=O)c4cccc(OC)c4)cc3C(=O)N2C)O1	none
CNC[C@H]1OCCCC[C@@H](C)Oc2ccc(NS(=O)(=O)c3ccc(OC)cc3)cc2C(=O)N([C@H](C)CO)C[C@H]1C	none
C[C@H](CO)N1C[C@H](C)[C@H](CN(C)S(=O)(=O)c2cccs2)Oc2ncc(C#Cc3ccc(C(F)(F)F)cc3)cc2C1=O	none (no result: C diff growth)
CN(C)Cc1cn(CC[C@H]2CC[C@@H](NS(=O)(=O)c3ccccc3)[C@@H](CO)O2)nn1	none (no result: T cruzi growth-1, Pf Dd2 growth)
C[C@@H](NC(=O)C[C@H]1CC[C@@H]2[C@H](COC[C@H](O)CN2Cc2cc(F)ccc2F)O1)c1ccccc1	none
C[C@H]1CN([C@@H](C)CO)C(=O)CCCn2cc(nn2)CO[C@@H]1CN(C)C(=O)C1CC1	none
O=C(Nc1ccc(F)cc1)N1CCCCN2[C@H](CO)[C@H](c3ccc(C#Cc4ccccn4)cc3)[C@H]2C1	none
CNC[C@H]1OCCCC[C@H](C)Oc2ccc(NC(=O)c3ccccc3)cc2C(=O)N([C@H](C)CO)C[C@@H]1C	T cruzi growth-1 inconclusive | T cruzi growth-2 99 | T cruzi growth-3 inactive | 3T3 cytotox inactive | NIH3T3 tox 2 inactive
CC(C)CC#Cc1ccc2c(c1)O[C@@H](CN(C)C(=O)C1CCCCC1)[C@@H](C)CN([C@@H](C)CO)S2(=O)=O	T cruzi growth-1 113 | T cruzi growth-2 inconclusive | T cruzi growth-3 inconclusive | 3T3 cytotox inactive | NIH3T3 tox 2 105
Cc1ccc(S(=O)(=O)N(C)C[C@@H]2OCCCC[C@H](C)Oc3ccc(NC(=O)Nc4ccc5c(c4)OCO5)cc3C(=O)N([C@H](C)CO)C[C@@H]2C)cc1	T cruzi growth-1 118.8 (no result: C diff growth) | T cruzi growth-2 111.0 | T cruzi growth-3 105.2 | 3T3 cytotox inactive | NIH3T3 tox 2 inactive
C[C@H](CO)N1C[C@H](C)[C@H](CN(C)CC2CCCCC2)Oc2c(NC(=O)Nc3ccc4c(c3)OCO4)cccc2C1=O	none
CCNC(=O)C[C@H]1CC[C@H](NC(=O)C2CCC2)[C@H](CO)O1	none (no result: T cruzi growth-1, Pf Dd2 growth)
CCCC#Cc1ccc([C@H]2[C@H](CO)N3CCCCN(Cc4cncnc4)C[C@@H]23)cc1	none
COc1ccc(-c2ccc([C@@H]3[C@@H](C#N)N(C(=O)CN(C)C)[C@@H]3CO)cc2)cc1	T cruzi growth-1 108.5 | T cruzi growth-2 inactive | T cruzi growth-3 inactive | 3T3 cytotox inactive | NIH3T3 tox 2 inactive
C[C@H](CO)N1C[C@H](C)[C@H](CN(C)Cc2cccnc2)Oc2cc(C3=CCCCC3)ccc2S1(=O)=O	none (no result: T cruzi growth-1)
C[C@@H]1CCCCO[C@@H](CN(C)C(=O)Nc2ccccc2)[C@H](C)CN([C@@H](C)CO)C(=O)c2cc(NC(=O)Nc3ccc(F)cc3)ccc2O1	T cruzi growth-1 97.1 (no result: C diff growth) | T cruzi growth-2 114.2 | T cruzi growth-3 inactive | 3T3 cytotox inactive | NIH3T3 tox 2 inactive
COc1ccc(NC(=O)N2C[C@@H](O)COC[C@H]3O[C@H](CC(=O)N4CCN(C)CC4)CC[C@@H]32)cc1	none (no result: C diff growth)
O=C(C[C@H]1CC[C@@H](NC(=O)C2CCOCC2)[C@H](CO)O1)NCc1ccccc1Cl	none (no result: C diff growth)
C[C@H]1CN([C@@H](C)CO)C(=O)c2cccc(NC(=O)c3ccncc3)c2O[C@H]1CN(C)Cc1ccc(C(=O)Nc2ccccc2N)cc1	none (no result: T cruzi growth-1)
C[C@@H]1CN([C@@H](C)CO)S(=O)(=O)c2ccc(C3=CCCC3)cc2O[C@@H]1CN(C)C(=O)C1CCOCC1	none
COc1cccc(-c2ccc3c(c2)[C@H]2[C@H](CCN2S(=O)(=O)c2ccccc2OC)[C@@H](CO)N3)c1	none
C[C@@H]1CN([C@@H](C)CO)C(=O)c2cccc(N(C)C)c2O[C@H]1CN(C)Cc1ccc(C(F)(F)F)cc1	none
CN1c2ccc(C3=CCCCC3)cc2[C@@H]2[C@@H](CCN2C(=O)C2CCOCC2)[C@H]1CO	T cruzi growth-1 105 | T cruzi growth-2 102 | T cruzi growth-3 inactive | 3T3 cytotox inactive | NIH3T3 tox 2 inactive
C[C@@H]1CCCCO[C@H](CN(C)C(=O)Nc2ccc(C(F)(F)F)cc2)[C@H](C)CN([C@H](C)CO)C(=O)c2cc(NC(=O)C3CCCCC3)ccc2O1	none
CCC(=O)N(C)C[C@H]1Oc2cc(C#CCC(C)C)ccc2S(=O)(=O)N([C@@H](C)CO)C[C@@H]1C	none
C[C@@H]1CCCCO[C@H](CN(C)S(=O)(=O)c2ccc(Cl)cc2)[C@H](C)CN([C@@H](C)CO)C(=O)c2cc(NC(=O)Nc3ccccc3)ccc2O1	Pf Dd2 growth inconclusive (no result: C diff growth)
O=C(C1CCC1)N1CCCCN2[C@H](CO)[C@H](c3ccc(C#CC4(O)CCCC4)cc3)[C@H]2C1	T cruzi growth-1 101 | T cruzi growth-2 inconclusive | T cruzi growth-3 inactive | 3T3 cytotox inactive | NIH3T3 tox 2 inactive
C[C@H](CO)N1C[C@H](C)[C@@H](CN(C)C(=O)Nc2ccc(F)cc2)OCCCC[C@H](C)Oc2ccc(NC(=O)NC3CCCCC3)cc2C1=O	T cruzi growth-1 inconclusive | T cruzi growth-2 109 | T cruzi growth-3 inactive | 3T3 cytotox inactive | NIH3T3 tox 2 inactive
C[C@H]1CN([C@@H](C)CO)C(=O)c2cccc(NC(=O)c3cnccn3)c2O[C@@H]1CN(C)Cc1ccc(C(=O)O)cc1	none
N#Cc1cccc(-c2ccc3c(c2)[C@@H]2[C@@H](CCN2C(=O)c2ccc4c(c2)OCO4)[C@@H](CO)N3)c1	none
CN1[C@@H]2c3ccc(C4=CCCC4)c(=O)n3C[C@@H]2[C@@H](CO)[C@@H]1C(=O)NCc1ccccc1F	none (no result: Pf Dd2 growth)
C[C@@H]1CN([C@@H](C)CO)C(=O)c2cc(NC(=O)C3CC3)ccc2O[C@H]1CN(C)Cc1ccc(-c2ccccc2)cc1	none
